Each molecule was assayed on T1, RSK4(Kin.Dom.2-C-terminal).
T1 construct: gene RPS6KA6
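Note: kd values determined as follow-up on hits from a single-replicate KINOMEscan panel screen.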

SMILES | Kd [nM]
CCc1nc(-c2cccc(C)c2)c(-c2ccncc2)s1 | 120
OCCCNc1nccc(-c2c(-c3cccc(C(F)(F)F)c3)nn3cc(C(F)(F)F)ccc23)n1 [GW630813] | 2700
Nc1nc(-c2ccccc2F)c(-c2ccnc3ccccc23)s1 [GW560459] | 28
